IL1B secr inh = blocks inflammasome-driven IL-1 beta release | THP-1 LPS/ATP IL-1B secretion, AlphaLISA, 16 h; active compounds read low | activity change, % at 57.5 µM | hit rate 4.7% among 360,000 | AID 743279; in the data active = activity change below about -50%; inconclusive = mostly about -30% to -49%; note: % is set by controls: 0 for no effect and ±100 for the full control effect
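Secreted IL-1B measured by AlphaLISA bead assay after 16 h compound exposure of THP-1 cells; compounds (final up to 57.5 uM) added 1 h before LPS (250 ng/mL) and ATP (1.25 mM) stimulation; lower signal means less secretion.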
MCF10A rerep = induces DNA re-replication in MCF 10a normal breast cells | MCF 10A DNA re-replication, Hoechst nuclear intensity, 48 h | AID 624296 | hit rate 2.9% among 350,000 | Potency, µM (series often up to 46.1 µM), for the others: at the top dose activity, positive = re-replication, actives largely listed as activators; note: potency is the fitted concentration of half-maximal effect; % of control where 0% means no effect; nearly all actives have a fitted effect of over 50% in size
PINK1 modulator = changes PINK1 expression; PINK1 immunofluorescence, high-content cytometry, 24 h; hit rate 0.2% among 410,000; Potency, µM (doses to about 76.6 µM), for inactives: at the highest dose activation (PINK1 increase), usual class: activators; active = well fitted activation curve with a large enough effect; inconclusive = small, poorly fitted or top-dose-only effect; cell line not stated here; note: potency is the fitted concentration of half-maximal effect; % of control where 0% means no effect; nearly all actives have a fitted effect of over 65% in size
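Measures PINK1 amount and localization on or inside mitochondria by immunofluorescence. Stable cells get compounds at 5 concentrations for 24 hours before fixation and staining; CCCP controls included.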
ATXN2 expr inh = reduces ATXN2 reporter expression in HEK-293 cells | Potency, µM (titrated, usually from 57 µM), inactives show top-dose activity change, negative = inhibition, actives largely listed as inhibitors | hit rate 0.72% among 360,000 | AID 1745845 | HEK-293 ATXN2-luciferase reporter, luminescence, 24 h; note: potency is the fitted concentration of half-maximal effect; % is set by controls: 0 for no effect and ±100 for the full control effect; nearly all actives have a fitted effect of over 55% in size
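ATXN2-luciferase reporter cells (luciferase flanked by upstream and downstream ATXN2 gene portions) were treated 24 h at 37 °C with compounds at up to 57 uM. SteadyGlo luminescence gave expression; GF-AFC fluorescence gave viability.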
ATXN viability = viability counter-screen for ATXN expression inhibitors | Potency, µM (titrated, usually from 56.7 µM), actives largely listed as cytotoxic | hit rate 0.49% among 400,000 | AID 651635 | S2 cells (HEK-293 line with an ATXN2-luciferase reporter) viability, CellTiter-Fluor protease fluorescence, 24 h; note: potency is the fitted concentration of half-maximal effect; nearly all actives have a fitted effect of over 40% in size
SW480 rereplic = inducers of DNA re-replication in SW480 colon cancer cells; SW480 DNA re-replication, Hoechst DNA content imaging, 48 h; Potency, µM (top dose mostly 46.1 µM), without a hit: top-dose re-replication activation, actives largely listed as activators; hit rate 1.8% among 340,000; AID 624297; note: potency is the fitted concentration of half-maximal effect; % of control where 0% means no effect; nearly all actives have a fitted effect of over 55% in size
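Image-based read-out: total Hoechst fluorescence of nuclei (405 nm excitation, 500-530 nm emission), with hits raising the fraction of high-intensity nuclei. SW480 colon cells incubated 48 hr with compounds at 37 C.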
Numbers without * were called inactive; i = inactive; ? = inconclusive; . = no result shown; [ ] = dose if it differs, or a comment. Only some compounds are listed: those with a hit (about 7.1% of all), similar ones and a draw of the others. Unless noted, calls come from the whole dose curve; as a rule, active = well fitted curve in the direction sought with a large enough effect; inconclusive = small, poorly fitted or top-dose-only effect, or another doubt; inactive = no such curve, though single readings can be large; an effect the other way counts as inactive or inconclusive.

SMILES	IL1B secr inh	MCF10A rerep	PINK1 modulator	ATXN2 expr inh	ATXN viability	SW480 rereplic
CC(C)c1nc(SCC(=O)N2c3ccccc3CC2C)c2ccccc2n1 (stereo unspecified)	-99.0*	-3.7%	-5.9%[38.3 µM]	-10.1%	i	0.3%
CCOC(=O)c1sc(N(Cc2ccccc2)C(=O)COC(=O)c2ccccc2O)nc1C	0.0	-69.0%	2.2%	22.6%	i	-1.5%
CC1CCN(CCc2nc3cc(NC(=O)COc4ccc(Cl)cc4)ccc3n2C)CC1	-96.4*	16.4µM*	-1.8%	-9.7%	?	18.4µM*
CCCc1nnc(NC(=O)CSc2nc3ccccc3[nH]2)s1	-109.1*	4.8%	-0.1%	15.7%[11.3 µM]	i	?
CCN(CC(=O)Nc1ccc(N2CCOCC2)cc1)C(=O)c1ccc(C(F)(F)F)cc1	-57.3*	21.3%	-0.6%	?	i	11.9%
N#C/C(=C(/O)c1ccccc1F)c1nc2cc(C(F)(F)F)ccc2s1	-8.7	?	?	.	i	-28.1%
COc1ccc(C(=O)C2CCCN(Cc3c(F)ccc(F)c3F)C2)c(OC)c1 (stereo unspecified)	-65.5*	3.2%	3.1%	-17.3%	i	-9.5%
CCOc1ccccc1OCC(=O)Nc1ccc(N2CCCCC2)cc1	-78.5*	1.3%	0.0%[38.3 µM]	24.5%	i	0.2%
O=[N+]([O-])c1ccc(Oc2ccc(OCc3ccccc3)cc2)nc1	-80.4*	5.5%	0.3%	1.8%	i	8.8%
COc1ccc(NS(=O)(=O)c2cc(NC(=O)Cc3cccs3)ccc2C)cc1	8.7	16.4µM*	2.7%	0.1%	i	?
Cc1ccc(OCCCN2CCC(C(O)(c3ccccc3)c3ccccc3)CC2)cc1	-51.7*	.	-1.3%	?	.	.
Cc1ccc2c(c1)CCCN2C(=O)c1cnn2c1NC(=C1CC1)C=C2C(F)F	.	.	2.1%	.	.	.
CCCC(=O)NC1CC(=O)N(c2ccc3c(c2)OCCO3)C1 (stereo unspecified)	.	.	-0.6%	.	.	.
COCCN(C(=O)CSc1ncn[nH]1)c1c(N)n(Cc2ccccc2)c(=O)[nH]c1=O	29.4	-1.0%	-0.2%	-13.3%	i	-1.1%
Cc1ccc(-c2cc(-c3coc4ccc(Cl)cc4c3=O)c3c(n2)-c2ccccc2OC3)cc1	.	.	-0.4%	-4.3%	i	.
COc1cccc(OC)c1-c1nn2c(-c3n[nH]c4c3CCC4)nnc2s1	.	.	2.0%	.	.	.
Cc1nc(Nc2cnc(/C=C/c3cc(C(=O)Nc4cccc(C(F)(F)F)c4)ccc3C)cn2)cc(N2CCNCC2)n1	-97.0*	14.6µM*	-2.0%	15.8µM*	i	16.4µM*
C[C@@H]1C(SC2Cn3cnc[n+]3C2)=C(C(=O)[O-])N2C(=O)[C@H]([C@@H](C)O)[C@@H]12 (stereo partly specified)	.	-2.4%	.	.	.	-8.3%
COc1ccc(-c2sc3ccc(N4CCOCC4)cc3c2C#CC2(O)CCCCC2)cc1	105.1	?	14.9%	6.5%	?	?
COc1ccc(C2CC(c3ccccc3)=NN2C(=O)COC(=O)C2CC2)cc1 (stereo unspecified)	-14.1	4.1%	1.8%	0.1%	i	-0.8%
N#C/C(=C\c1ccco1)Sc1nc2ccccc2s1	-65.5*	?	4.8%	83.8%	i	?
Cc1cccc(-c2noc(CN(C(=O)COc3ccc(Br)cc3C)C(C)C)n2)c1	.	.	0.8%	-22.6%	i	.
O=C(CCCCn1c(=O)c2ccccc2n(Cc2ccc(F)cc2)c1=O)NCc1ccco1	-3.8	18.4µM*	16.7%	-20.2%	?	?
COc1cc(-c2coc3c(C(=O)NCc4ccncc4)cccc23)ccc1O	-67.3*	.	0.4%	-6.9%	?	.
c1ccc(C[n+]2csc3ccccc32)cc1	-53.0*	23.1µM*	?	-15.7%	i	?
SMILES	IL1B secr inh	MCF10A rerep	PINK1 modulator	ATXN2 expr inh	ATXN viability	SW480 rereplic
NC(=S)Nc1ccc(Cl)c(Cl)c1	-8.3	1.4%	0.0%	.	?	-4.6%
COc1ccc(NC(C)=O)c([N+](=O)[O-])c1[N+](=O)[O-]	-68.9*	?	2.4%	-1.9%	i	?
COc1ccc(/C=C/C(=O)N(C)CC(=O)Nc2cccc(F)c2)cc1S(=O)(=O)N1CCCCC1	4.3	?	8.9%	-18.9%	?	20.6µM*
Cc1ccc(N/N=C(\Cc2nc3ccccc3[nH]2)c2ccccc2)cc1	0.1	?	12.0%	30.1%	?	1.84µM*
O=C(Nc1csc([N+](=O)[O-])c1)Nc1ccccc1Cl	-98.1*	11.6µM*	?	?	?	12.5%
O=C(Nc1ccccc1)C1C2/C=C\CCCCC21 (stereo unspecified)	-50.2*	9.1%	9.5%	.	i	-66.2%
O=C(CSc1nc2c(c(=O)[nH]1)CN(Cc1ccc3c(c1)OCO3)CC2)Nc1ccc(F)c(F)c1	.	.	0.7%	6.1%	?	.
CCOc1ccc(Nc2oc(/C=C/c3cc(OC)c(OC)c(OC)c3)nc2C#N)cc1	.	.	6.3%	.	.	.
COc1cc(-c2nc(C(N)=O)c3c(n2)n(-c2cccc(C)c2)c(=O)n3C)cc(OC)c1OC	.	.	0.4%	13.1%	i	.
CC(C)n1c2ccccc2c2nc3ccccc3nc21	-7.1	23.1µM*	-0.8%	-8.0%	i	?
Cc1ccc(C(=O)Nc2cccc(O)c2)cc1S(=O)(=O)N1CCCCCC1	-57.4*	?	0.7%	1.6%	?	?
CCN1C(=O)C(Cc2nc3ccccc3c(=O)n2C)c2cc(C)ccc21 (stereo unspecified)	.	.	0.0%	-3.4%	?	.
CC(C)c1ccc(NC(=O)Nc2nc(C(N)c3ccccc3Cl)cs2)cc1 (stereo unspecified)	-76.9*	.	-1.2%	?	.	.
COc1cc(-c2ccc(C)cc2)cc2c1OCCN(C(=O)CCn1ccc(C)n1)C2	.	.	0.8%	.	i	.
CC1(C)Oc2ccc3ccc(=O)oc3c2/C(=C/N)C1=O	-15.8	8.6%	-2.2%	34.0%	i	-2.2%
N#CC1=C(c2ccccc2)/C(=C/c2ccccc2)OC1=O	-104.4*	6.51µM*	-0.3%	?	.	?
CCN1CCN(c2nc3c(C)cccn3c(=O)c2/C=C(\C#N)C(=O)NC)CC1	-8.6	5.8µM*	0.3%	-18.6%	.	6.5%
COc1cccc(-c2ccc(O)c(CNCc3cccc4ccccc34)c2)n1	.	.	0.5%	.	i	.
O=C(Nc1cccc2ccccc12)c1ccc([N+](=O)[O-])s1	15.0	?	7.9%	.	i	?
CCN(CC)c1nn2c(=O)c(C(=O)NCc3ccc(OC)cc3OC)cnc2s1	.	.	0.5%	.	.	.
CC1=C(CO)C(=O)O[C@@H]([C@@H](C)[C@H]2CC[C@H]3[C@@H]4C[C@H]5O[C@]56[C@@H](O)C=CC(=O)[C@]6(C)[C@@H]4CC[C@]23C)C1	.	.	.	3.06µM*	.	.
CCc1ccc(N2C(=O)CS(=O)(=O)C23C(=O)N(Cc2ccccc2)c2ccccc23)cc1 (stereo unspecified)	.	.	-5.1%	11.2%	i	.
COc1ccc2nc(SCC(C)=O)c(C#N)cc2c1	-7.9	4.2%	2.6%	31.3%	i	-6.2%

Compound activity from PubChem BioAssay.
